The term inhibition denotes the change of the read-out against control, counted positive when it falls.

Each structure is given as a SMILES string. Where “and” joins values, the source holds several entries; their conditions need not be identical. Equal values may be shown once. Among all 83,000 compounds or so, about 780 (0.94%) were called active.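 The calls were made as follows: active = mean inhibition of at least 50% with a set share of replicates also reaching that level; inconclusive = no clear call, values can overlap the other calls; inactive = the rest.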 Many of the other results were omitted from the sample, so actives are more common in it than they were. Some structures have more than one record in an assay (separate samples or runs), and their calls can disagree.

The assay can be described thus: inhibitors of CD40-induced NF-kB signaling, primary screen, BL2 cells, luciferase reporter, single point (AID 1053188).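 Also: 0% = neutral control wells and 100% = IKK inhibitor VII at 50 µM.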 To be noted: CD40L-induced, 4 h, stronger effect = higher value; at 10 µM unless noted. (Reporter assays use an easily measured gene product as a stand-in for the process of interest.)
As for `Cc1ccsc1C(=O)OCC(=O)c1cc(C)n(CC2CCCO2)c1C` (configuration not stated), the inhibition was 94% (active). The same measure for `O=C(Nc1ccc2c(c1)OCCO2)C1CCCN(c2ncccn2)C1` (configuration not stated): -6.73% (inactive). As for `CCc1ccc(C(=O)C(C)OC(=O)CN2C(=O)NC3(CCCC3)C2=O)cc1` (configuration not stated), the figure is -8.47% (inactive). The same measure for `CCOc1ccc(C(=O)CCN2CCOCC2)cc1`: 3.31% (inactive); for `CN(Cc1ccc2nsnc2c1)Cc1nc(Cc2cccc(F)c2)no1`: 3.82% (inactive); for `CC(C)(Oc1ccc(Cl)cc1)C(=O)OCC(=O)NCCc1ccc(S(N)(=O)=O)cc1`: 11.6% (inactive). Take `Cn1cnc(S(=O)(=O)N2C[C@@H]3N[C@H](C2)C3c2ccc(-c3ccccc3F)cc2)c1` (some centres not stated): the inhibition was 52.9% [at 25 µM] (active) and 10.8% [at 25 µM] (inactive). For `Cc1ccc(NC(=O)c2ccco2)cc1`, the inhibition is -36.5% (inactive). As for `Cn1cnc(S(=O)(=O)N2CCCCN3[C@@H](CO)[C@@H](c4ccc(C#CC5CCCC5)cc4)[C@@H]3C2)c1`, the figure is 2.82% [at 25 µM] (inactive); as for `Cc1cc2ccccc2n1CCC(=O)O`, 4.73% (inactive); as for `COc1ccccc1C(=O)NC(=O)COC(=O)C1CC1`, -63% (inactive). The same measure for `O=C(COC(=O)c1ccccc1)c1ccc2c(c1)OCCO2`: 101% (active); for `NC(c1csc(NC(=O)Nc2cccc(C(F)(F)F)c2)n1)C1CCCCC1` (configuration not stated): 76.7% (active). The same measure for `O=C(Cn1cnc([N+](=O)[O-])n1)NCCc1ccccc1`: -4.08% (inactive); for `O=C(Nc1cccc(-c2cscn2)c1)C1CCN(Cc2ccsc2)CC1`: -0.734% (inactive). Turning to `O=C(C1CCCCC1)N1C[C@@H]2N[C@H](C1)C2c1ccc(-c2cccc(F)c2)cc1` (some centres not stated), the inhibition was 26.1% (inactive) and -22.9% (inactive).

As to `CC(C)C#Cc1ccc([C@@H]2[C@@H](C#N)N(C(=O)C3CC3)[C@@H]2CO)cc1`, the inhibition is 3.05% [at 25 µM] (inactive). The same measure for `N#C[C@@H]1[C@H](c2ccccc2)[C@H](CO)N1C(=O)CN1CCOCC1`: -6.4% [at 25 µM] (inactive). As for `Cc1ccc(-c2ccccc2[C@H]2[C@@H](C#N)N(c3ncc(-c4ccccc4)s3)[C@@H]2CO)cc1`, the figure is 50.1% [at 25 µM] (active); as for `CC(C)(C)NC(=O)NC(=O)COC(=O)Cc1ccc(Cl)cc1Cl`, 15.3% (inactive). The same measure for `O=C(COC(=O)c1ccccn1)NNC(=O)c1ccc([N+](=O)[O-])cc1`: 0.903% (inactive); for `Cc1nnsc1C(=O)N/N=C/c1ccccc1Cl`: 25% (inactive); for `CC(=O)Nc1ccc(-c2csc(NC(=O)Nc3ccccc3)n2)cc1`: -27.4% (inactive). For `N#C[C@@H]1N[C@H](CO)[C@@H]1c1ccc(/C=C/c2ccccc2)cc1`, the inhibition is -33.7% [at 25 µM] (inactive). The same measure for `CCOC(=O)c1ccc[n+](CC(=O)Nc2ccccc2OC(F)F)c1`: -5.94% (inactive).

Turning to `COc1ccc(C(=O)COC(=O)c2nn(C)c(=O)c3ccccc23)c(OC)c1`, the inhibition was 4.47% (inactive). The same measure for `Cc1cc(C(=O)COC(=O)C2CC2)c(C)n1-c1ccc(F)cc1`: 79.9% (active); for `CCCNC(=O)C1CC(=O)N(c2ccc(OCc3ccccc3)cc2)C1` (configuration not stated): -7.3% (inactive); for `Cc1ccc(CNC(=O)COC(=O)C2CCC2)cc1`: -4.82% (inactive). As for `C[C@H]1CN([C@@H](C)CO)C(=O)c2cc(C#CC3(O)CCCC3)cnc2O[C@@H]1CN(C)C(=O)Cc1ccccc1`, the figure is -19.3% [at 25 µM] (inactive); as for `CC(=O)Nc1cccc(C(=O)OCC(=O)c2ccc3c(c2)OCO3)c1`, 90.8% (active).

As for `CCCC#Cc1ccc([C@@H]2[C@@H](C#N)N(C(=O)C3CCCC3)[C@@H]2CO)cc1`, the inhibition is 4.81% (inactive). The same measure for `Cc1ccc(S(=O)(=O)NCCC(=O)NNC(=O)C2COc3ccccc3O2)cc1` (configuration not stated): -6.13% (inactive); for `Cc1ccc2cccc([N+](=O)[O-])c2n1`: -0.702% (inactive).

`COc1ccccc1CNC(=O)COC(=O)CNS(=O)(=O)c1ccc(NC(C)=O)cc1`: the inhibition is 5.75% (inactive). Consider `CCNC(=O)C1(C)CCCN1C(=O)c1ccc(N(C)C)cc1` (configuration not stated), for which the inhibition is -1.06% (inactive).

With `CC1(C(=O)O)CCCN(C(=O)/C=C/c2ccccc2)C1` (configuration not stated), the inhibition was 4.26% (inactive).

Turning to `COc1ccc(CNC(=O)CN2CCC(n3nnc4cc(F)ccc43)CC2)cc1`, the inhibition is -0.322% (inactive).

For `O=C1C(Cl)=C(Oc2ccccc2)C(=O)c2ccccc21`, the inhibition was 100% (active).

For `N#C[C@@H]1[C@H](c2ccc(C#Cc3ccccc3F)cc2)[C@H](CO)N1C(=O)C1CCCCC1`, the inhibition was 6.32% (inactive). As for `Cc1ccc(S(=O)(=O)N2CCN(C(=O)COC(=O)CNC(=O)c3ccc(C(C)(C)C)cc3)CC2)c(C)c1`, the figure is -31.5% (inactive); as for `O=C(COC(=O)c1ccc2c(c1)OCCO2)NCc1ccccc1Cl`, -15% (inactive); as for `Cc1ccc(/C=C/C(=O)OCC(=O)NCc2ccc(Cl)cc2)o1`, 50.7% (active). The same measure for `CN1C(=O)c2cc(NS(=O)(=O)CC(F)(F)F)ccc2OC[C@H]2O[C@@H](CC(=O)NCc3ccc(Cl)c(Cl)c3)CC[C@@H]21`: -2.48% [at 25 µM] (inactive); for `C/C=C/c1ccc(C2[C@H]3CNC[C@@H]2N3Cc2cccc(F)c2)cc1` (some centres not stated): 0.374% (inactive) and -2.51% (inactive). On to `Cc1nc2cc3c(cc2s1)OCO3`, for which the inhibition is 3.54% (inactive). The same measure for `O=C(NC(=O)c1ccccc1)NC(=O)c1ccccc1`: -13.8% (inactive); for `Cc1cc(C(=O)Cn2cnc3cc([N+](=O)[O-])ccc3c2=O)c(C)n1CC1CCCO1` (configuration not stated): 0.959% (inactive). As for `CCN1CC(CN(C)Cc2nc(-c3ccc(Cl)cc3)no2)CC1=O` (configuration not stated), the figure is 2.41% (inactive). As for `COc1cc(C(=O)Nc2ncccc2C)ccc1OCC(=O)N1CCOCC1`, the figure is 6.83% (inactive). With `Cc1ccc(OCCCC(=O)Nc2ccc3c(c2)OCCO3)cc1`, the inhibition was 8.39% (inactive). In the case of `O=C(Nc1ccc([N+](=O)[O-])cc1)OCCc1ccccn1`, the inhibition is -49.3% (inactive).

Values taken from PubChem BioAssay AID1053188 (Broad Institute, 2014).
